The whole screen tested about 5,500 compounds, of which about 2,000 (36%) were called active. About 18% were inconclusive and are not listed. Rule as the data show it: active = normalized growth mostly below about 0.91 (no sharp cut-off); inconclusive = no clear call, values can overlap the other calls; inactive = mostly above about 0.92. Some of the results follow.
Experiment: chemical genetic growth profiling, strain panel (AID 1159580);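 also: tested at 20 µM; growth read once vehicle control cultures reached saturation at 30 °C; 1 = growth at the plate median or of vehicle wells; lower values mean less growth of the strain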
Settings: S. cerevisiae deletion strains, growth OD

Measured: normalized growth

Cc1cc(=O)c2c(O)c3c(cc2o1)OCC(C)CC3 (centres undefined)
inactive: locus YBR021W, strain FUR4, active compounds read low 0.993 | locus YBR229C, strain ROT2, active compounds read low 0.981 | locus YCL029C, strain bik1, active compounds read low 0.912 | locus YDL035C, strain GPR1, active compounds read low 0.954 | locus YDL074C, strain BRE1, active compounds read low 0.818 | locus YDL101C, strain DUN1, active compounds read low 0.898 | locus YDL185W, strain tfp1, active compounds read low 0.915 | locus YDR162C, strain NBP2, active compounds read low 0.885 | locus YER167W, strain BCK2, active compounds read low 0.961 | locus YGL078C, strain dbp3, active compounds read low 0.936 | locus YHR094C, strain hxt1, active compounds read low 0.926 | locus YHR129C, strain ARP1, active compounds read low 0.926 | locus YIL066C, strain RNR3, active compounds read low 0.941 | locus YIL073C, strain SPO22, active compounds read low 0.796 | locus YJL095W, strain BCK1, active compounds read low 0.815 | locus YJL134W, strain LCB3, active compounds read low 0.969 | locus YJL187C, strain SWE1 (second series), active compounds read low 0.908 | locus YJR043C, strain POL32, active compounds read low 0.966 | locus YKL009W, strain mrt4, active compounds read low 0.897 | locus YKL085W, strain MDH1 (second series), active compounds read low 0.942 | locus YKL085W, strain MDH1, active compounds read low 0.942 | locus YLR058C, strain SHM2, active compounds read low 0.926 | locus YLR102C, strain apc9, active compounds read low 0.928 | locus YLR268W, strain sec22, active compounds read low 0.914 | locus YML016C, strain PPZ1, active compounds read low 0.976 | locus YNL067W, strain RPL9B, active compounds read low 0.919 | locus YNL250W, strain rad50, active compounds read low 0.902 | locus YNL271C, strain bni1, active compounds read low 0.922 | locus YNL298W, strain CLA4, active compounds read low 0.929 | locus YNR052C, strain pop2, active compounds read low 0.932 | locus YOL012C, strain htz1 1.02 | locus YOR061W, strain CKA2, active compounds read low 0.98 | locus YOR069W, strain VPS5, active compounds read low 0.96 | locus YPR141C, strain kar3, active compounds read low 0.918
active: locus YDL192W, strain arf1, active compounds read low 0.848 | locus YDR101C, strain arx1, active compounds read low 0.896 | locus YDR318W, strain mcm21, active compounds read low 0.858 | locus YDR388W, active compounds read low 0.909 | locus YDR502C, strain sam2, active compounds read low 0.858 | locus YER110C, active compounds read low 0.893 | locus YER155C, strain BEM2, active compounds read low 0.849 | locus YGL086W, strain mad1, active compounds read low 0.846 | locus YGL248W, strain PDE1, active compounds read low 0.881 | locus YGR078C, strain PAC10, active compounds read low 0.8 | locus YGR135W, strain pre9, active compounds read low 0.806 | locus YGR252W, strain gcn5, active compounds read low 0.689 | locus YHR079C, strain IRE1 (second series), active compounds read low 0.925 | locus YHR200W, strain rpn10, active compounds read low 0.868 | locus YIL125W, strain kgd1, active compounds read low 0.924 | locus YIR030C, strain dcg1, active compounds read low 0.912 | locus YJL168C, strain set2, active compounds read low 0.914 | locus YKL068W, active compounds read low 0.921 | locus YKR001C, strain vps1, active compounds read low 0.797 | locus YLR039C, strain RIC1, active compounds read low 0.673 | locus YLR371W, strain rom2, active compounds read low 0.821 | locus YLR418C, strain cdc73, active compounds read low 0.591 | locus YML032C, strain rad52, active compounds read low 0.881 | locus YML124C, strain tub3, active compounds read low 0.91 | locus YMR078C, strain ctf18, active compounds read low 0.899 | locus YMR223W, strain ubp8, active compounds read low 0.879 | locus YMR307W, strain GAS1, active compounds read low 0.588 | locus YNL153C, strain GIM3, active compounds read low 0.704 | locus YNL233W, strain BNI4, active compounds read low 0.826 | locus YNL307C, strain MCK1, active compounds read low 0.719 | locus YNL322C, strain KRE1, active compounds read low 0.923 | locus YOL147C, strain pex11, active compounds read low 0.887 | locus YOR136W, strain idh2, active compounds read low 0.915 | locus YOR144C, strain elg1, active compounds read low 0.91 | locus YOR184W, strain ser1, active compounds read low 0.725 | locus YOR316C, strain cot1, active compounds read low 0.918 | locus YPR119W, strain clb2, active compounds read low 0.914 | locus YPR163C, strain tif3, active compounds read low 0.855 | locus YPR167C, strain met16, active compounds read low 0.868 | strain wtn01, active compounds read low 0.897

Reference: PubChem BioAssay AID1159580 (chemical genetic matrix, 2015)
